Source: PubChem (National Center for Advancing Translational Sciences (NCATS))
Coupling enz = counter-screen for Giardia aldolase inhibitors: coupling enzyme system; AID 2472; coupling enzyme system counterscreen, AmpLite Red fluorescence; 290,000 compounds, 0.67% hits; activity change, negative = inhibition, % at 58.2 µM, hits read low; in the data active = activity change below about -30%
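Activity here indicates interference with the coupling reaction, not aldolase inhibition. Compounds at 57.5 uM final met coupling enzymes for 10 min at RT; substrate and AmpLite Red detection followed, with a 525/598 nm fluorescence read after 20 min.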
GALK inh = blocks human galactokinase activity; 270,000 compounds, 0.007% hits; Potency, µM (top dose mostly 57.5 µM), without a hit: at the top dose activity change, negative = inhibition, most hits filed as inhibitors; Purified GALK, Kinase-Glo residual ATP luminescence; AID 1868; also: potency is read from the fitted curve at half-maximal effect
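5 nM enzyme, 35 uM ATP, 100 uM galactose, 20 mM HEPES pH8.0, 5 mM MgCl2; 1 h RT; residual ATP by Kinase-Glo Plus luminescence, qHTS format.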
VP16 counter = inhibits Gal4-VP16 luciferase reporter, ROR gamma counter-screen. Drosophila S2 Gal4-VP16 UAS-luciferase, luminescence, 20 h. Potency, µM (doses to about 53.6 µM), inactives show top-dose activity, negative = inhibition, hits mostly inhibitors. 310,000 compounds, 3.5% hits;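 also: Gal4-VP16 expression switched on by copper sulfate through the metallothionein promoter; potency is read from the fitted curve at half-maximal effect; nearly all actives have a fitted effect of over 50% in size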
RORg inh = blocks mouse ROR gamma transcriptional activity. 310,000 compounds, 5.4% hits. Drosophila S2 Gal4-RORgamma UAS-luciferase reporter, 20 h. Potency, µM (highest dose often 53.6 µM), for the others: at the top dose activity change, negative = inhibition, most hits filed as inhibitors. AID 2551; also: potency is read from the fitted curve at half-maximal effect; nearly all actives have a fitted effect of over 60% in size
Target sequence (P51450 whole entry, looked up, the tested form may be a part): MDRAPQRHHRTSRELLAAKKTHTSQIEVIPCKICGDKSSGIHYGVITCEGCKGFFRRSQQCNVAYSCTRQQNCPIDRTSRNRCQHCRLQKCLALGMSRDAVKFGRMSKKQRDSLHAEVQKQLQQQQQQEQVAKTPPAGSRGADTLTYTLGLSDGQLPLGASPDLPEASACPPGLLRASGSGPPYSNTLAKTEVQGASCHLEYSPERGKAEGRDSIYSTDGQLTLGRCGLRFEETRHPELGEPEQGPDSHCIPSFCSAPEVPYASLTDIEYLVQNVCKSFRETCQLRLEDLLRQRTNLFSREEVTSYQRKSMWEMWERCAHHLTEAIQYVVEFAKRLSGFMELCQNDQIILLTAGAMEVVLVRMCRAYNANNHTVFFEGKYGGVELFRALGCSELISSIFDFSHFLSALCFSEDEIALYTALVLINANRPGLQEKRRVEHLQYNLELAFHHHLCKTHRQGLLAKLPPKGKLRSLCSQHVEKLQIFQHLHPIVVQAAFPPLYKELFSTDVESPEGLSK
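Compounds are pin-transferred onto Drosophila Schneider cells expressing a copper-inducible Gal4–ROR gamma transactivation domain fusion. After 1 hr, copper sulfate is added to 700 uM final; luciferase is read 20 hr later.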
TrxR1 substrate = substrates of rat thioredoxin reductase 1 | 390,000 compounds, 0.01% hits | O89049 | AID 588456 | Potency, µM (top dose mostly 114 µM), for the others: at the top dose activity change, negative = substrate turnover | purified TrxR1 substrate turnover, NADPH consumption readout; also: potency is read from the fitted curve at half-maximal effect; nearly all actives have a fitted effect of over 50% in size
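Rat TrxR1, dispensed at 90 nM, was prereduced with 400 uM NADPH (final) for 5 min at ~22 deg C, then incubated with compound 15 min before 400 uM selenite. A first-read NADPH fluorescence drop versus no-compound background flagged substrates.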
TrxR1 inh = inhibitors of rat thioredoxin reductase 1; O89049; recombinant rTrxR1, NADPH fluorescence consumption, selenite substrate; Potency, µM (series often up to 114 µM), without a hit: top-dose activity change, negative = inhibition, usual class: inhibitors; 390,000 compounds, 1% hits; AID 588453; also: potency is read from the fitted curve at half-maximal effect; nearly all actives have a fitted effect of over 65% in size
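Rat TrxR1 (90 nM in the dispensed reagent) was pre-reduced with 400 uM NADPH for 5 min at room temperature, then incubated with compound for 15 min. After 400 uM selenite was added, NADPH fluorescence (Ex 340/Em 450 nm) was followed for 8 min.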
An asterisk follows results filed as active; ? = inconclusive; . = no result shown; [ ] = dose if it differs, or a comment. An excerpt weighted towards active compounds, which were near 5.9% of everything screened. Unless noted, calls follow the shape of the dose curve; as a rule, active = well fitted curve in the direction sought with a large enough effect; inconclusive = small, poorly fitted or top-dose-only effect, or another doubt; inactive = no such curve, though single readings can be large; an effect the other way counts as inactive or inconclusive. % is scaled to controls: 0 for no effect and ±100 for the full control effect.

SMILES | Coupling enz | GALK inh | VP16 counter | RORg inh | TrxR1 substrate | TrxR1 inh
COc1cc(/C=N/NC(=S)NCc2ccco2)cc(OC)c1OC | 6 | -4% | ? | 43% | 8%[57.1 µM] | 7%[57.1 µM]
O=C(CCC(=O)OCC(=O)c1ccc(Cl)cc1Cl)Nc1cccc2cccnc12 | 1 | 0% | -17% | 20% | -9% | -13%
CC(C)(C)c1cc(CN2CCCCC2)cc(C(C)(C)C)c1O | -56* | -1% | ? | -25% | . | .
CCCn1c(=O)c(C(=O)NCc2ccccn2)c(O)c2ccccc21 | 2 | 1% | ? | 10µM* | 9%[57.1 µM] | 8%[57.1 µM]
CCOc1cc(NC2CS(=O)(=O)CC2O)c(OCC)cc1NC(=O)c1ccccc1 (stereo not drawn) | -41* | -2% | -3% | -24% | -10% | 0%
O=c1c2ccccc2n(CC(O)CN2CCOCC2)c2ccccc12 (stereo not drawn) | -2 | 0% | 2% | 3% | 36%[57.1 µM] | 42%
COC(=O)N1CCc2c(sc(NC(=O)C3=COCCO3)c2C#N)C1 | . | . | . | . | -6% | 0%
Cn1ncc(S(=O)(=O)Cc2ccccc2)c(Br)c1=O | . | . | . | . | 21%[57.1 µM] | 0.95µM*
Cc1cc(C)n(-c2nc(N(c3ccccc3)c3ccccc3)nc(-n3nc(C)cc3C)n2)n1 | 1 | -5% | 5.6µM* | 5.6µM* | 5% | 19%
CC(C)c1ccc(/C=N/n2c(-c3ccccc3)n[nH]c2=S)cc1 | 1 | 2% | 3.2µM* | 4µM* | -8% | -10%
CCOC(=O)c1ccc(NC(=O)c2nc[nH]c2C(=O)NCC(=O)OC(C)(C)C)cc1 | -4 | -2% | 16µM* | 7.1µM* | 0% | 18%
S=C(Nc1ccccc1)N1CCN(Cc2ccccc2)CC1 | 4 | -3% | ? | ? | -4% | 11%
CN(C)/C=N/C(=S)Nc1ccc(Cl)c(Cl)c1 | 0 | -2% | 3.2µM* | 1.8µM* | -18%[57.1 µM] | 11%[57.1 µM]
Clc1ccc(-c2nnc(CSc3nnc(-c4cccs4)n3Cc3ccccc3)o2)cc1 | 1 | . | 18µM* | ? | -6% | 27%
CC(=O)OC1CCC2(C)C(CCC3C2CC(OC(C)=O)C2(C)C3C[C@@H]3O[C@]4(CC[C@@H](C)CO4)[C@@H](C)C32)C1 (stereo partly drawn) | . | . | . | . | 5% | 13%
Cc1ccc(NC(=S)NC(=O)c2ccc(F)cc2)cc1S(=O)(=O)Nc1ccccc1Cl | 0 | 1% | 6.3µM* | 4.5µM* | -2%[57.1 µM] | ?
O=C(NCc1ccccc1)C(c1ccc(O)cc1)N(C(=O)c1cnccn1)c1ccccc1 (stereo not drawn) | 3 | 5% | -8% | 0% | -5%[57.1 µM] | -6%[57.1 µM]
O=c1c2cn[nH]c2[nH]c(=S)n1-c1ccccc1 | -4 | -2% | 5% | -26% | -5% | ?
CN(CCOc1ccccc1)c1ccc(S(=O)(=O)N2CCCCC2)cn1 | 1 | -3% | -9% | ? | 10% | 11%
CCn1c(COc2cccc(C)c2C)nnc1SCC(=O)N1CCN(c2ccc(OC)cc2)CC1 | 0 | 3% | 0.89µM* | 11% | -3% | 12%
COc1ccc2nc(NC(=O)c3cnccn3)sc2c1 | 0 | 0% | 10µM* | ? | 2% | -2%
Cc1ccc(N(C(=O)c2ccc(S(=O)(=O)N3CCOCC3)cc2)C2C=CS(=O)(=O)C2)cc1 (stereo not drawn) | 1 | -2% | 7% | 5% | -1% | 12%
COc1cc(CN(C(C)=O)c2ccccc2C(=O)O)ccc1[N+](=O)[O-] | . | . | . | . | -7%[11.4 µM] | 2%[11.4 µM]
CCN1CCN(CC(=O)Nc2cc(S(=O)(=O)N(CC)c3ccccc3)ccc2Cl)CC1 | . | . | . | . | -1% | 5%
O=C(NNC(=O)c1ccccc1OCc1ccc(F)cc1)c1ccccc1O | . | -3% | 10µM* | 4.5µM* | -6% | -8%
SMILES | Coupling enz | GALK inh | VP16 counter | RORg inh | TrxR1 substrate | TrxR1 inh
CCOC(=O)N1CCC(Nc2cc(C)nc3c(-c4ccccc4OC)c(C)nn23)CC1 | -2 | -3% | -1% | ? | -8% | 5%
CC(C)NC(=O)N(C)C[C@H]1Oc2c(cccc2N(C)C)C(=O)N([C@H](C)CO)C[C@@H]1C | . | . | . | . | 9% | -7%
Cc1ccc(C)n1-c1ccc(N2CCOCC2)cc1 | -19 | 1% | -7% | ? | -9% | ?
O=C1CC(SCCO)C(=O)N1c1ccccc1 (stereo not drawn) | -2 | -2% | 1% | 28% | -9% | 9%
COc1cc(NC(=S)Nc2ccc3c(c2)OCCO3)cc(OC)c1OC | 1 | . | 24% | -22% | 5% | -9%[57.1 µM]
Cc1ccccc1NC(=S)NC(=O)C1CCCCC1 | . | -3% | ? | 4µM* | -1% | ?
COc1nn(CC(=O)N2N=C(C)CC2(O)C(F)(F)F)cc1[N+](=O)[O-] (stereo not drawn) | 2 | 0% | -1% | 3.2µM* | -2% | 9%
Cc1cc(SCC(=O)Nc2ccc(F)cc2F)nc(=O)[nH]1 | . | . | . | . | -4%[57.1 µM] | 12%[57.1 µM]
COC(=O)/C=C/C(=O)Nc1cccnc1 | 4 | 0% | 14% | 11µM* | -10% | ?
O=C(CC1Nc2cccc3cccc(c23)NC1=O)Nc1ccccc1 (stereo not drawn) | -40* | 0% | 1% | 13% | -6% | -1%
CCOC(=O)c1c(C)[nH]c(C(=O)N/N=C\c2ccccc2O)c1C | 1 | 0% | 1.4µM* | 1.6µM* | -3% | 3%
CCOC(=O)N1CCN(Cc2c(O)ccc3ccccc23)CC1 | -7 | 7% | 8% | 2% | 11% | 13µM*
CC1=NN(C(N)=S)C(=O)C1N=Nc1cccc2ccccc12 (stereo not drawn) | 0 | 6% | 2.8µM* | 0.63µM* | . | .
Cc1ccc(OCC(=O)NNC(=S)NC(=O)C2CC2)c(C)c1 | . | 3% | -22% | 8.9µM* | . | .
CC(=O)c1ccc(NC(=O)CSc2nnc(-c3ccoc3C)n2Cc2ccccc2)cc1 | 4 | 1% | 8% | ? | -6% | -13%
Cc1nn(CCOc2ccccc2)c(=O)n1-c1ccccc1 | 0 | -4% | 7% | ? | 2%[57.1 µM] | -4%[57.1 µM]
O=C(COC(=O)c1ccc(O)cc1O)NCCN1C(=O)CSC1=O | 2 | -1% | 23% | 24% | -5% | 12%
CC(C)(C)c1ccc(C(=O)C2CCCN(C(=O)c3ccccn3)C2)cc1 (stereo not drawn) | 1 | . | 14µM* | -41% | 1% | 11%
COc1cc(/C=C(/C(=O)c2cccs2)c2nc3ccccc3[nH]2)cc(OC)c1O | -5 | -5% | ? | ? | -16% | 56µM*
COc1ccc(OC)c(NC(=S)NCc2cccnc2)c1 | 5 | 2% | -18% | 6% | -8% | -21%
COc1ccc(-c2cn[nH]c2N)c(OC)c1 | 3 | 0% | . | 11%[0.365 µM] | 8% | 17%
